Assay outcomes: PubChem, National Center for Advancing Translational Sciences (NCATS)
Cycloheximide cs = Cycloheximide Counterscreen for Small Molecule Inhibitors of Shiga Toxin. cell reporter, cycloheximide protein synthesis inhibition counterscreen. max response, %. hit rate 12% among 300,000. AID 2314, 2010; in the data active means max response mostly above about 13%, no sharp cut-off; inactive means mostly below about 14%; further: read at 38.3 µM for the half of the compounds with a filed dose; 0% is about no effect
VACV mCherry inh = qHTS for Stage-Specific Inhibitors of Vaccinia Orthopoxvirus: mCherry Reporter Primary qHTS. Potency, µM (doses to about 36.5 µM), for inactives: at the highest dose activity change, negative = inhibition, hits mostly inhibitors. hit rate 0.63% among 310,000. Vaccinia virus mCherry reporter infection, fluorescence. AID 720579, 2013; calls by dose curve; tested in A549 cells; further: potency means the concentration at half of the fitted maximal effect; on the % scale 0 is the no-effect control and ±100 the full control effect; nearly all actives have a fitted effect of over 35% in size
Marburg entry inh = qHTS for inhibitors of binding or entry into cells for Marburg Virus; Marburg virus pseudotyped entry inhibition, cell reporter; Potency, µM (top dose mostly 37.8 µM), without a hit: top-dose activity change, negative = inhibition, most hits filed as inhibitors; hit rate 1.8% among 300,000; AID 540276, 2011; calls by dose curve; tested in HEK293 cells; further: potency means the concentration at half of the fitted maximal effect; on the % scale 0 is the no-effect control and ±100 the full control effect
Shiga inhibitor = A qHTS for Small Molecule Inhibitors of Shiga Toxin. hit rate 9.2% among 290,000. inhibition, % at 38.7 µM. Vero cells, Shiga toxin protein synthesis inhibition reporter. AID 2315, 2010; in the data active means inhibition mostly above about 28%, no sharp cut-off; inactive means mostly below about 43%; further: 0% is about no effect
LASV entry inh = qHTS for Inhibitors of binding or entry into cells for Lassa Virus; Lassa virus pseudotype entry inhibition, cell reporter; Potency, µM (titrated, usually from 37.9 µM), inactives show top-dose activity change, negative = inhibition, most hits filed as inhibitors; hit rate 1.2% among 300,000; calls by dose curve; tested in HEK293 cells; further: potency means the concentration at half of the fitted maximal effect; on the % scale 0 is the no-effect control and ±100 the full control effect; nearly all actives have a fitted effect of over 50% in size
Vaccinia Venus = qHTS for Stage-Specific Inhibitors of Vaccinia Orthopoxvirus: Venus Reporter Primary qHTS; Vaccinia virus Venus reporter expression, fluorescence; Potency, µM (doses to about 36.5 µM), for inactives: top-dose activity change, negative = inhibition, most hits filed as inhibitors; hit rate 0.46% among 330,000; calls by dose curve; tested in A549 cells; further: potency means the concentration at half of the fitted maximal effect; on the % scale 0 is the no-effect control and ±100 the full control effect; nearly all actives have a fitted effect of over 30% in size
* hit, by the source's call; [ ] = another dose, or the depositor's remark. The full list was thinned out, with hits kept by preference.

Screening O=C(COC(=O)c1c(F)cccc1Cl)NC1CCCC1 returned Cycloheximide cs 51*, VACV mCherry inh inactive, Marburg entry inh inconclusive, Shiga inhibitor 110*, LASV entry inh 23% and Vaccinia Venus -6%.
Screening CC(=O)c1ccc(C(=O)N2CCc3c(cnc(C)c3CNC(=O)c3ccc4c(c3)OCO4)C2)s1 returned VACV mCherry inh -3% and Vaccinia Venus -6%.
For O=C(NCc1ccccc1)c1ccccc1Br the results were Cycloheximide cs 3, VACV mCherry inh -1%, Marburg entry inh 4%[14.2 µM], Shiga inhibitor 8, LASV entry inh 13% and Vaccinia Venus -2%.
CCN1C(=O)NC(CCc2ccccc2)C(C(=O)OC)=C1C (stereo unspecified) was read as Marburg entry inh 17%[14.2 µM].
CCOc1ccc(NC(=S)Nc2cccc3ccccc23)cc1 was read as Cycloheximide cs 72*, VACV mCherry inh inconclusive, Marburg entry inh 1%[46.1 µM], Shiga inhibitor 89*, LASV entry inh 8%[46.1 µM] and Vaccinia Venus -9%.
Cc1cc(NC(=O)Cc2cccs2)no1 was read as Cycloheximide cs 1, VACV mCherry inh -12%, Marburg entry inh 29%, Shiga inhibitor -11, LASV entry inh 0% and Vaccinia Venus -12%.
For CCC(Oc1ccccc1OC)C(=O)Nc1ccc2c(c1)OCO2 (stereo unspecified) the results were Cycloheximide cs 15, VACV mCherry inh -19%, Marburg entry inh 16%[46.1 µM], Shiga inhibitor 16, LASV entry inh 1% and Vaccinia Venus -9%.
For Cn1cccc1/C=N/N1CCN(c2ccccn2)CC1 the results were Cycloheximide cs 38*, VACV mCherry inh inactive, Marburg entry inh inconclusive, Shiga inhibitor 61*, LASV entry inh 13% and Vaccinia Venus -5%.
`CC(=O)Nc1cccc(NC(=O)Nc2cccc3ccccc23)c1` gave Cycloheximide cs 10 and Shiga inhibitor -24.
`CC1(C)CC(C(=O)N2CCOc3ccc(CN4CCN(Cc5ccccn5)CC4)cc3C2)CCO1` (stereo unspecified) gave VACV mCherry inh -12% and Vaccinia Venus -7%.
Screening CCc1nnc(NC(=S)Nc2ccccc2)s1 returned Cycloheximide cs 45*, Marburg entry inh -26%, Shiga inhibitor 99* and LASV entry inh 5%.
`CCCCC1(Cc2ccc(OC)c([N+](=O)[O-])c2)C(=O)N(c2ccccc2)N(c2ccccc2)C1=O` gave Cycloheximide cs -1, VACV mCherry inh -17%, Marburg entry inh 14µM*, Shiga inhibitor -10, LASV entry inh inconclusive and Vaccinia Venus -15%.
`COc1cc(-c2cc(C)c3c(OC)ccc(OC)c3n2)cc2c1OCCN(C(=O)Cn1nc(C)cc1C)C2` gave VACV mCherry inh -20% and Vaccinia Venus -4%.
`COC(=O)C#CC(=O)OC` gave Cycloheximide cs -5 and Shiga inhibitor -7.
`C=C1C(=O)OC2C=C(CO)C3OC3C3OC3(C)CC(OC(=O)/C(=C/C)COC(C)=O)C12` (stereo unspecified) gave VACV mCherry inh inconclusive, Marburg entry inh 2.5µM*, LASV entry inh inconclusive and Vaccinia Venus -18%.
Screening C=CC[C@@H](CC(=O)N(CCO)Cc1ccccc1)C(=O)N[C@@H](COC(=O)[C@@H](CC=C)Cc1ccc(F)cc1)Cc1c[nH]c2ccccc12 returned VACV mCherry inh inconclusive and Vaccinia Venus 10µM*.
